ChEMBL document CHEMBL3988442, “University of Dundee, Small-Polar-MMV Screening Library” (2021)
The whole screen tested about 69,000 compounds, of which about 950 (1.4%) showed an effect of 50% or more. The sample holds strong results, similar compounds and a random draw of the others, so the mix is not that of the screen.

These molecules were tested on Mycobacterium tuberculosis (assay: Cornell M. t heat shock assay; also: in the data most compounds retested in dose-response had high values).
Assay type: functional, organism-based
Design: dose or concentration left out as unconfirmed

Structure (SMILES) | Percent Effect [%]
Cc1ccc2nc(C3CCN(CC4CC4)CC3)nn2c1.O=C(O)C(F)(F)F | -35.41
CCOCC1CN(Cc2ccccn2)Cc2nn(CC3CC3)cc21.O=C(O)C(F)(F)F.O=C(O)C(F)(F)F (stereo not given) | -24.37
Cc1cc(C2CCC2)nc(N2CCC3(CCNC(=O)CC3)CC2)n1 | 9.358
CCc1ncnc2c1CCN(CC(=O)N(C)C)CC2.O=C(O)C(F)(F)F | -2.001
COCCn1ccc2ccc(C(=O)N3CCN(C(C)=O)CC3)cc21 | 4.647
Cc1cnn(CCNCc2csc(-c3ccccc3)n2)c1 | 104.4
COC[C@]1(O)CCN(Cc2c[nH]c(CC3CCCC3)n2)CC1(C)C | -12.53
CCc1cnc(CN(C)C2CCN(CC(=O)Nc3cc(C)on3)C2)o1 (stereo not given) | -19.35
CNC(=O)C1Cn2ccnc2C2(CCN(Cc3ccncc3)CC2)O1.O=C(O)C(F)(F)F.O=C(O)C(F)(F)F.O=C(O)C(F)(F)F (stereo not given) | -2.036
O=C(NC(Cc1ccsc1)c1nccs1)C1CC1 (stereo not given) | -16.41
COc1ccc(CNC(C)Cn2cccn2)cc1OC (stereo not given) | -13.02
CN(C)CCNC(=O)c1cc(-c2cnc(N3CCCC3)nc2)cn1C.O=C(O)C(F)(F)F | -14.58
Cn1cccc1CNCC1CCCn2cc(C(C)(C)C)nc21 (stereo not given) | 1.286
Cc1nc(CN(C)C2CCN(Cc3ccno3)C2)no1 (stereo not given) | -9.493
Cc1ccc(C(=O)N2CCC3(CCCN(c4ncc(F)cn4)C3)C2)cn1.O=C(O)C(F)(F)F (stereo not given) | 10.32
O=C(CSCC1CC1)N1CCCC(c2nccn2Cc2ccncc2)C1 (stereo not given) | 27.98
CCC(=O)N1CCC2(CC1)CN(CCO)Cc1ccccc12.O=C(O)C(F)(F)F | -19.17
CCC(C)Oc1ccc(CNCCNS(C)(=O)=O)cc1Cl (stereo not given) | 14.23
CN1CCOCC2(CCCN(C(=O)c3ccccc3F)C2)C1.O=C(O)C(F)(F)F (stereo not given) | -25.25
Cc1ccc(-c2cc(C3CCNCC3)nc(C)n2)cc1.Cl | -12.8
CCOCc1cnc2n1CCN(C(=O)c1cccc3c1OCCO3)C2C (stereo not given) | 51.66
CCN1CCC(=O)N(C)Cc2cc(F)ccc21 | 13.57

Structure (SMILES) | Percent Effect [%]
Cc1ccc(CN2CCOCC3(CCN(Cc4cccs4)C3)C2)o1.O=C(O)C(F)(F)F.O=C(O)C(F)(F)F (stereo not given) | -11.36
CN1CCN(CC2CC2)C(=O)C12CCN(C(=O)CC(F)(F)F)CC2.O=C(O)C(F)(F)F | 5.441
O=C(NC[C@H]1OC[C@@H]2CCN(Cc3ccco3)C[C@@H]21)c1ccnnc1.O=C(O)C(F)(F)F | -10.06
CCc1cc(N(C)Cc2[nH]nc3c2CCC3)nc(N2CCOCC2)n1 | -16.74
O=C(O)Cn1ccc(=O)c2cc(Cl)ccc21 | 63.91
CCN(CC)CCN1CC[C@H]2OCC[C@@]2(C(=O)N2CCOCC2)C1.O=C(O)C(F)(F)F.O=C(O)C(F)(F)F | 6.776
CC(C)OCc1ncn2c1CN(Cc1ccc(F)cc1)CCC2.O=C(O)C(F)(F)F | -13.8
Cc1cnn(CCCNCc2csc(COc3ccccc3)n2)c1 | 15.28
O=C1C[C@H]2CC[C@@H](CN1)N2C(=O)CCCc1ccc(Cl)cc1 | -2.57
Cc1ccc(CN[C@@H]2COC[C@H]2c2ccc(F)cc2)cc1C.O=C(O)CC(O)(CC(=O)O)C(=O)O | -6.111
Cc1ccc([C@]2(O)CC[C@H]3CN(Cc4cccc(Cl)c4Cl)C[C@H]32)nc1.O=C(O)CC(O)(CC(=O)O)C(=O)O | 90.52
Cl.O=S(=O)(c1ccc(Cl)cc1)N1CCc2nc(C3CCNCC3)ncc2C1 | 15.18
COc1ncccc1CN1C[C@H]2CCN(c3ccc(C)nn3)C[C@H]2C1.O=C(O)C(F)(F)F | 16.3
COc1ccc(C)cc1CN1CCCC1c1noc(C2CC2)n1 (stereo not given) | 82.36
CS(=O)(=O)NC1CCN(C(=O)c2cc3ccccc3s2)C1 (stereo not given) | 0.7353
Cn1cccc1C1CCCN1Cc1noc(C(C)(C)C)n1 (stereo not given) | -40.09
CC(CCSc1ccccc1)N1CCN(C(=O)c2ccccc2O)CC1 (stereo not given) | 35.88
Cc1ccc(C2CCCN2S(=O)(=O)N(C)Cc2cnccn2)o1 (stereo not given) | -5.103
COc1ccc(C[C@H]2CN(Cc3ccoc3)CC[C@H]2OC)cc1.O=C(O)C(F)(F)F | 23.61
O=C(Nc1ccccc1)[C@H]1C[C@@H]2CN(S(=O)(=O)C3CC3)C[C@H]1O2 | 2.732
Cc1nc(C)n(CC2CCCN2Cc2nc(N)c3ccccc3n2)n1 (stereo not given) | 90.98
COCCC(=O)N1C[C@H]2CN(Cc3cccc(C)n3)C(=O)[C@H]2C1.O=C(O)C(F)(F)F | -12.42

Structure (SMILES) | Percent Effect [%]
COc1cccc(CN2CCCC2c2ccc[nH]2)c1 (stereo not given) | -7.682
Cc1ccc(C(=O)N2CC3(CCNCC3)c3cc(Cl)ccc32)cn1.O=C(O)C(F)(F)F.O=C(O)C(F)(F)F | 1.032
Cc1ccc(CN2C[C@@H]3C[C@H](C(=O)NCC4CC4)N(C)[C@@H]3C2)o1.O=C(O)C(F)(F)F.O=C(O)C(F)(F)F | -27.97
c1ccc(CO[C@@H]2CN(Cc3ccoc3)[C@@H]3COC[C@@H]32)nc1 | 52.89
O=C(CCNc1ncc2c(n1)CCN2c1ccccc1)N1CCCC1 | 58.85
Cc1cn2c(n1)C(CNCC1=Cc3cc(Cl)ccc3OC1)CCC2 (stereo not given) | 99
O=C(O)C(F)(F)F.O=C(O)C(F)(F)F.O=C(O)CN1CCC(F)(F)C2(CCN(c3ccccc3)C2)C1 (stereo not given) | 100.8
Cc1ccc(N2CCC3(CCN(C(=O)c4ccsc4)C3)CC2)nn1.O=C(O)C(F)(F)F | -20.48
O=C(O)C(F)(F)F.O=C(O)C(F)(F)F.c1ccc(N2CC[C@H](OCC3CC3)[C@@H]2Cc2cccnc2)nc1 | 14.43
CC(C)(C)c1cn2c(n1)C(CNCc1cnn3ccccc13)CCC2 (stereo not given) | 15.66
Cc1nc(C2CCN(Cc3ncc[nH]3)CC2)no1.O=CO | -19.83
COc1ccc(C)cc1CN1CCC(c2cc3ncccc3cn2)CC1.Cl | 102.1
COCCNC(=O)c1sc2ccccc2c1C1CCC(CN)CC1.Cl (stereo not given) | 16.29
O=C(CCC1CCCC1)N1CCC(c2ncc3c(n2)CCNC3)CC1 | 14.08
Cc1ccc(CNC(c2ccccc2)c2nccn2C)cc1C (stereo not given) | 103.6
CCCS(=O)(=O)N1CC(=O)N(Cc2ccccc2OC)CC(O)C1 (stereo not given) | 56.43
Cc1ccc(N2Cc3cnn(C)c3C(COCC3CC3)C2)nn1.O=C(O)C(F)(F)F.O=C(O)C(F)(F)F (stereo not given) | 49.24
CCCNC(=O)c1cn(C(C)(C)C)c2ncccc12 | 52.59
CNc1cc(C2CN(Cc3csc(C)n3)CCO2)nc(C)n1 (stereo not given) | -32.62
Cc1ccoc1C(=O)N1CCc2ccc(=O)n(CCN(C)C)c2CC1.O=C(O)C(F)(F)F | -10.47
CC1CN(Cc2nccn2C)CCN1c1ccc2nncn2n1 (stereo not given) | -15.38
